Out of some 360,000 compounds screened, about 2,400 (0.67%) were called active. Cut-off read from the data, not from the text of the source: active = enhancement above about 30%; inactive = the rest. Many of the other results were omitted from the sample, so actives are more common in it than they were.
biological target: Thyrotropin-releasing hormone receptor (Homo sapiens) (UniProt P34981); assay: qHTS for Small Molecule Agonists and Allosteric Enhancers of Human TRH Receptor: Primary Screen for Enhancers; details: TRHR cells, fluo-8 calcium fluorescence, EC20 TRH enhancement; at 2 µM; stronger effect = higher value; note: 0% is about no effect
Sequence (P34981 whole entry, looked up): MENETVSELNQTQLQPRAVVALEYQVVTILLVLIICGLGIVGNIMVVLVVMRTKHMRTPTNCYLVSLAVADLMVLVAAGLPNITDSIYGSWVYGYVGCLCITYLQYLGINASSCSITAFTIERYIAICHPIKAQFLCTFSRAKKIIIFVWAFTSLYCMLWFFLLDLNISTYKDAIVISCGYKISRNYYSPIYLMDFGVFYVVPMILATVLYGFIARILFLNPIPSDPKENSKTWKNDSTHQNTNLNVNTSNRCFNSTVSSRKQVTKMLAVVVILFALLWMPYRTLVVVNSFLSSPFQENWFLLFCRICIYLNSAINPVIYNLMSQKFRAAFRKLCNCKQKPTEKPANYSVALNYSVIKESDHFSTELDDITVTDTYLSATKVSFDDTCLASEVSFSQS
Procedure, shortened: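 Enhancer read-out: after compound pinning and an initial kinetic agonist-mode read, an EC20 of TRH (10 nM final) was injected and fluo-8 calcium signal (Ex 480/Em 530) followed at 1 s/cycle for 100 cycles in TRHR-expressing cells.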

Structure (SMILES) | enhancement
CCOc1ccc(CNC(=O)c2cc(=O)[nH]c3ccc(S(=O)(=O)N4CCCCC4)cc23)cc1 | 5.17% (inactive)
Cc1cc(C(=O)CCl)c(C)n1CC1COc2ccccc2O1 (stereo unspecified) | 45.8% (active)
CCOc1ccccc1CNC(=O)c1ccc(-n2c(C)cc3c2CCC(C)C3)cc1 (stereo unspecified) | -0.716% (inactive)
COc1ccc(NC(=O)C2CCCN(S(=O)(=O)c3cccc4nonc34)C2)cc1Cl (stereo unspecified) | -6.01% (inactive)
CCCCn1c(N)c(N(CC)C(=O)c2ccc(N(C)S(=O)(=O)c3ccc(C)cc3)cc2)c(=O)[nH]c1=O | 37.2% (active)
Cc1ccccc1-n1nc(C)c2cc(C(=O)NC3CC3)sc21 | -3% (inactive)
Cc1ccc(Cn2ncc3c4sc(C)cc4n(C)c3c2=O)c(C)c1 | 4.39% (inactive)
Cc1ccccc1-c1nc2cc(NC(=O)c3cccc(OCCC(C)C)c3)ccc2o1 | -6.29% (inactive)
Cc1cc(C)cc(NC(=O)NC2CCCCCCC2)c1 | -4.13% (inactive)
Cc1ccc(S(=O)(=O)N2CCN(C(=O)c3cccs3)CC2)cc1 | 0.403% (inactive)
CC1CCN(C(=O)COC(=O)c2cc(=O)[nH]c3ccccc23)CC1 | -7.78% (inactive)
Cc1cc(-c2ccc(C)c(S(=O)(=O)N3c4ccccc4CC3C)c2)on1 (stereo unspecified) | 0.217% (inactive)
COc1cc(OC)c(NC(=O)c2cnc(N3CCCC3)nc2C)cc1Cl | 0.561% (inactive)
Cc1nnc(N2CCCC(C(=O)NCCN(C)C)C2)c2nn(-c3ccccc3)c(C)c12 (stereo unspecified) | 1.94% (inactive)
CCCCCn1c(CCNC(=O)c2ccc(F)cc2)nc2ccccc21 | -6.28% (inactive)
Cc1oc(-c2ccccc2F)nc1CN1CCC(C(=O)NCCc2ccc(Cl)cc2)CC1 | 31.8% (active)
Cc1nn(Cc2ccccc2)c(C)c1C(=O)N1CCN(CC(=O)Nc2ccccc2Cl)CC1 | 66.2% (active)
Cc1ccc(C)c(N2CCN(S(=O)(=O)c3ccc4c(c3)C(C(C)C)C(=O)N4)CC2)c1 (stereo unspecified) | -4.92% (inactive)
COc1ccc(-c2noc(CCC(=O)N(C)c3ccccc3C)n2)cc1 | 6.52% (inactive)

Structure (SMILES) | enhancement
O=C(NCc1cccs1)c1cc(-c2ccccn2)nc2ccc(Br)cc12 | 30.5% (active)
CCOc1ccc(C(=O)c2cn(Cc3ccccc3OC)c3ccc(F)cc3c2=O)cc1 | -0.366% (inactive)
Cc1ccc(Cl)c(OCC(=O)N2CCc3ccccc3C2)c1 | 61.4% (active)
CN(Cc1ccccc1)c1ccc(-c2nc(-c3ccccc3)no2)cc1[N+](=O)[O-] | 5.53% (inactive)
COc1ccccc1-c1nnc(C2CCN(C(=O)c3ccc(Cl)cc3)CC2)o1 | 49.9% (active)
CCOc1ccc(C(C)=O)cc1COC(=O)c1cnc(Cl)c(Cl)c1 | 22.5% (inactive)
COc1ccccc1N1CCN(c2ccc(=O)n(CC(=O)NCc3ccc(OC(C)C)cc3)n2)CC1 | 2.06% (inactive)
COC(=O)c1ccccc1NC(=O)c1ccc2c(=O)n3c(nc2c1)CCCCC3 | 1.88% (inactive)
Cc1ccccc1OCc1ccc(-c2nc(C#N)c(N3CCCCC3)o2)o1 | 0.624% (inactive)
Cc1cc(C)c2oc(C(=O)Nc3c(C(=O)Nc4ccccc4)oc4ccccc34)cc(=O)c2c1 | -1.76% (inactive)
COC(=O)c1cnc(N2CCN(c3ccccc3OC)CC2)c2ccccc12 | -10.4% (inactive)
CC(C)(C)CN1CCNC(=O)C1CC(=O)NC1Cc2ccccc2C1 (stereo unspecified) | -4.71% (inactive)
CCOc1ccc(CNC(=O)c2cc(-c3ccc(Cl)s3)nc3ccccc23)cc1 | 9.74% (inactive)
Cc1ccc(/C=C(\C#N)C(=O)Nc2cc(C)ccc2C)cc1 | -0.361% (inactive)
COc1cccc(NC(=O)CSC2=Nc3ccccc3C3=NC(CC(=O)NC4CCCCC4)C(=O)N23)c1 (stereo unspecified) | -3.86% (inactive)
CCOc1ccc(N(CC)C(=O)c2noc3c2COc2ccc(C)cc2-3)cc1 | -7.18% (inactive)
Cc1ccc(Oc2c(C(F)(F)F)oc3c(CN4CCCCC4)c(O)ccc3c2=O)cc1 | 0.578% (inactive)
O=c1[nH]oc(O)c1-c1ncc(C(F)(F)F)cc1Cl | 0.0064% (inactive)
COC(=O)c1cc(NC(=O)CN2CCN(C(C)=O)CC2)cc(C(=O)OC)c1 | 6.58% (inactive)

Structure (SMILES) | enhancement
CC(=O)N1CCN(C(=O)c2cc(-c3ccc(Cl)s3)nc3ccccc23)CC1 | 2.16% (inactive)
CSc1nnnn1-c1c(C)cc(C)cc1C | 41.9% (active)
CCOc1ccc(CNC(=O)c2ccc3nc(CC)c(CC)nc3c2)cc1OC | 1.32% (inactive)
Cc1ccc(C)c(CN2C(=O)c3ccccc3S(=O)c3ccc(C(=O)N4CCOCC4)cc32)c1 (stereo unspecified) | 30.5% (active)
O=C(CSc1nccn1Cc1ccc(F)cc1)NCc1ccccc1 | 1.55% (inactive)
CC(C)C(=O)N1CCN(c2nc(-c3ccccc3)c3c(c2C#N)CC(C)(C)OC3)CC1 | -1.59% (inactive)
COc1cc(OC)c(NC(=O)c2c3c(nn2C)-c2ccccc2SC3)cc1Cl | 2.77% (inactive)
CCn1c(SCC(=O)N(C)C2CCS(=O)(=O)C2)nnc1-c1cccs1 (stereo unspecified) | 2.93% (inactive)
CCCC(=O)Nc1ccc(NC(=O)c2sc3ccccc3c2Cl)cc1 | -1.06% (inactive)
CC(C)C1Nc2c(C(=O)O)cccc2C(Nc2ccccc2C(=O)O)C1(C)C (stereo unspecified) | 30.3% (active)
O=C(CN1CCN(c2ccccn2)CC1)NCc1cccs1 | 17.1% (inactive)
Cc1ccc(-c2cc(C(F)(F)F)c(C#N)c(SCC(=O)Nc3ccccc3)n2)cc1 | 7.58% (inactive)
N/C(=N\OC(=O)c1ccc2c(c1)OCO2)c1ccc(Br)cc1 | -2.97% (inactive)
COc1ccc(OC)c(NC(=O)CN(Cc2ccc(Cl)cc2)S(C)(=O)=O)c1 | -0.638% (inactive)
CCOC(=O)c1c(NC(=O)Cc2coc3ccc(CC)cc23)sc2c1CCC2 | -3.01% (inactive)
Cc1cccc(C(=O)NCc2nnc(SC(C)C(=O)Nc3nnc(C)s3)n2C)c1 (stereo unspecified) | 37.6% (active)
COc1cccc(CN(C)CC(=O)Nc2ccccc2C(=O)Nc2ccccc2)c1 | 2% (inactive)
O=C(CNC(=O)Cc1ccccc1)NCC(=O)OCC(=O)c1ccccc1Cl | -4.65% (inactive)
